Assay outcomes: PubChem BioAssay, several laboratories
CendR NRP1 mod: alters CendR peptide binding to human NRP-1; inhibition, % at 25 µM; actives 0.85% (n = 360,000); FAM-RPARPAR peptide binding to NRP-1, fluorescence polarization; O14786;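 active = inhibition or corrected inhibition above about 18%, plus a signal ratio from 0.5 to 1.5, limit read from the data, passing the limit was not always enough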
APOBEC3G inh: blocks human APOBEC3G single-stranded DNA deamination. Q9HC16. recombinant A3G, ssDNA deamination FAM/TAMRA fluorescence. inhibition, % at 20 µM. actives 0.28% (n = 330,000). AID 493012;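 active = inhibition of at least 40% at 20 µM, with no more than 30% in the related APOBEC3A deaminase screen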;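 note: plate controls were DMSO wells with A3G for no effect and wells lacking A3G enzyme for full effect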
ADAM10 inh: inhibitors of human ADAM10; O14672; recombinant ADAM10, EDANS/DABCYL FRET peptide cleavage, 3 h; inhibition, % at 7 µM; actives 0.62% (n = 370,000);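 active = inhibition above a per-campaign cutoff equal to the mean of compounds falling between control-based bounds plus 3 SD, cut at about 20% in these data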;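 note: 0% = DMSO wells while the 100% control is not disclosed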
ADAM17 inh: inhibitors of human ADAM17; inhibition, % at 6.95 µM; P78536; recombinant ADAM17, EDANS/DABCYL FRET peptide cleavage; actives 0.83% (n = 370,000);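 active = inhibition above the mean of compounds lying between control limits plus 3 SD, set per campaign, cut at about 8.5% in these data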;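 note: 0% = DMSO-only wells as the low control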
Target sequence (P78536 215-824 limits assumed): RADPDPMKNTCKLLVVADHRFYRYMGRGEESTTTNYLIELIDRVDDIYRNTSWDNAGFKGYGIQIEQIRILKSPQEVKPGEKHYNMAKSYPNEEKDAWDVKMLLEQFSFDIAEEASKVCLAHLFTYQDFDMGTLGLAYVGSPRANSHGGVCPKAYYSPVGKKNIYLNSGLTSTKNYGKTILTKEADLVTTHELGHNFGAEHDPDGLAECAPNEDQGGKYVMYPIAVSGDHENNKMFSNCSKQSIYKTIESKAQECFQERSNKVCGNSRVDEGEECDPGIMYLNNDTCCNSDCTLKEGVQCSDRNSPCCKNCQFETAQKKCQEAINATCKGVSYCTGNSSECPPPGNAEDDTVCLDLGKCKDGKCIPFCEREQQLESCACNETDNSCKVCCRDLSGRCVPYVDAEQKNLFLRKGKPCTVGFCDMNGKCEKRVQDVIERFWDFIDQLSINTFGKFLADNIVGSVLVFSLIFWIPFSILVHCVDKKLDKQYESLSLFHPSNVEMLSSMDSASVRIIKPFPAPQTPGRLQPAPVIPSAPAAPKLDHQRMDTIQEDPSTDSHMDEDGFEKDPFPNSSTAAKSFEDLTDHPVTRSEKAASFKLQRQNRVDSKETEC
A3A deaminase: inhibitors of human APOBEC3A DNA deaminase; inhibition, % at 20 µM; recombinant A3A, FAM/TAMRA ssDNA deamination fluorescence; actives 0.41% (n = 330,000); P31941;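 active = at least 40% inhibition at 20 µM here, with at most 30% in a related deaminase screen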;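 note: plate controls were A3A with DMSO for no effect and wells lacking A3A enzyme for full effect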
ADAM10 counter: ADAM10 inhibition, counter-screen for ADAM17 exosite hits; recombinant ADAM10, EDANS/DABCYL FRET peptide cleavage, 3 h; inhibition, % at 6.95 µM; shares compounds with ADAM17 inh; actives 47% (n = 2,900); AID 743256;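 active = mean inhibition over the triplicate runs exceeds the activity threshold set in the earlier primary screen, cut at about 20% in these data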;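 note: 0% = DMSO wells and 100% = marimastat wells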
ADAM17 confirm: human ADAM17 inhibition, confirmation; shares compounds with ADAM17 inh; recombinant ADAM17, EDANS/DABCYL QFRET peptide cleavage; inhibition, % at 6.95 µM; actives 65% (n = 2,900); AID 743257;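 active = mean inhibition across replicates above the hit cutoff set in the primary screen, cut at about 8.5% in these data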;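 note: 0% = DMSO wells and 100% = marimastat wells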
An asterisk follows results filed as active; . = no result shown. A selection: hits, their analogues and other compounds. The true share with any hit is near 2.4%.

SMILES	CendR NRP1 mod	APOBEC3G inh	ADAM10 inh	ADAM17 inh	A3A deaminase	ADAM10 counter	ADAM17 confirm
COc1ccc(C2C3=C(N=C4SCC(=O)N42)c2ccccc2CC3)cc1OC (centres undefined)	-17	-2	14	9.3*	2	-2	2
Cc1ccc(Nc2nc3ccccc3s2)c(C)c1	-6	1	14	9.0*	9	26*	17*
O=S(=O)(Nc1ccc(O)c(Sc2nc3ccccc3s2)c1)c1cccc2ccccc12	1	-4	18	9.0*	0	42*	22*
CCOC(=O)c1c(C)[nH]c(C(=O)OCc2ccccc2)c1C	3	15	13	8.8*	5	12	8.9*
CCNC(=S)N1CCN(c2nc(-c3cccc(OC)c3)cs2)CC1	-12	-6	4	3	-4	.	.
CC(C)(C)c1ccc(NC(=O)COC(=O)c2ccc(NS(=O)(=O)c3ccc(F)c(F)c3)cc2)cc1	-7	-9	14	9.6*	-2	42*	20*
O=C(CCl)Nc1ccc(C(=O)NCC2COc3ccccc3O2)cc1 (centres undefined)	.	.	3	4	.	.	.
Cc1cc(C)cc(NC(=O)c2ccc(Cn3nc(C)c(Cl)c3C)o2)c1	-1	-3	7	9.8*	1	21*	9.5*
O=S(=O)(Nc1ccc(-c2csc(-c3ccccc3)n2)cc1)c1ccc(F)cc1	1	-7	16	11*	-4	20*	19*
CCOc1ccc(-c2c(C(=O)N/N=C/C3CC=CCC3)nnn2-c2nonc2N)cc1 (centres undefined)	12	0	7	9.6*	-8	4	7
Cc1ccc(S(=O)(=O)N2CCOCC2)cc1NC(=O)COC(=O)Cc1ccc(Cl)cc1	7	-7	0	1	-3	.	.
Cc1cc(C)n(CCc2nc(-c3ccc(C(C)(C)C)cc3)cs2)n1	-11	-1	19	12*	2	14	11*
CCCc1cc(-c2[nH]ncc2-c2ccc3c(c2)OCCCO3)c(O)cc1O	-26	-5	4	11*	-2	27*	14*
N#CCCN(C(=O)COC(=O)c1cccc(S(=O)(=O)Nc2ccc([N+](=O)[O-])cc2)c1)c1ccccc1	-20	-1	14	9.2*	0	6	8
COc1ccc(CNS(=O)(=O)CC2NCc3ccc(C)cc32)cc1 (centres undefined)	.	.	-4	-4	.	.	.
O=C(CNC(=S)N(CCCN1CCOCC1)Cc1cccs1)NCCN1CCOCC1	-3	-4	-10	-5	-1	.	.
CC(C)(C)C(=O)/C=c1\[nH]c(=O)/c(=C\c2ccc(F)cc2)s1	-14	-4	18	10*	-4	3	6
CC(=O)N1CCc2cc(S(=O)(=O)NC3CCN(C(=O)C(C)(C)C)CC3)ccc21	.	.	-2	-4	.	.	.
COc1ccc(C(C(=O)NC2CCCC2)N(C(=O)c2snc(C(N)=O)c2N)c2cc(C)ccc2OC)cc1OC (centres undefined)	-1	-8	-15	-7	-5	.	.
COC(=O)C(Cc1ccccc1)NC(=O)c1cc(=O)[nH]c2ccccc12 (centres undefined)	0	-5	-120	-46	-3	.	.
C[C@H](CO)N1C[C@H](C)[C@@H](CN(C)S(=O)(=O)c2ccc(F)cc2)Oc2ccc(NC(=O)Nc3ccc(C(F)(F)F)cc3)cc2C1=O	0	-6	26*	9.0*	1	37*	19*
c1ccc2sc(-c3csc4c3CCNC4)nc2c1	.	.	-16	-8	.	.	.
Cc1sc2nc(COC(=O)CNC(=O)c3cc(F)ccc3F)[nH]c(=O)c2c1C	.	.	-1	0	.	.	.
Cc1ccccc1S(=O)(=O)N1CCCc2nc(-c3ccccc3)ccc21	.	.	4	0	.	.	.
Cc1[nH]c2ccccc2c1C(=O)CSC(=S)N1CCCCC1	-11	-7	17	11*	1	12	8
CCC(=O)Nc1ccc2c(c1)C(=O)N(C)[C@@H]1CC[C@@H](CC(=O)NCc3ccc(OC)cc3)O[C@H]1CO2	.	.	-12	-5	.	.	.
O=C(Nc1cccc(S(=O)(=O)C(F)F)c1)c1ccc(S(=O)(=O)N2CCOCC2)cc1	6	0	13	11*	-3	14	9.6*
CCn1c(SCC(=O)NC2CCCc3ccccc32)nnc1-c1cccs1 (centres undefined)	2	-10	-3	0	-1	.	.
